Out of some 290,000 compounds screened, about 2,700 (0.93%) were called active. The sample as a whole holds a higher share of actives than the screen did. Unmarked numbers belong to inactive results.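 How the source made its calls: active means inhibition above the screen-wide mean plus 3 SD, computed separately per campaign (cut at about 16% in these data); inactive means the rest.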

This assay has as its system Heat shock protein HSP 90 (rabbit reticulocyte lysate; luciferase refolding). Briefly: inhibitors of HSP90 chaperone activity – cell lysate, luminescence, primary screen (AID 1789).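 Further: 0% = DMSO wells and 100% = 60 µM geldanamycin wells; inhibitors lower the luminescence because luciferase stays unfolded.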 To be noted: 3 h, at 5.6 µM, active compounds read high.
A word on the inhibition: it is the relative decrease from the control value, in per cent. With `Cc1nnc(SCC(=O)N2c3ccccc3C(C)(c3ccc(Cl)cc3)CC2(C)C)s1` (configuration not stated), the inhibition was 58.2% (active). As to `COC(=O)c1ccc(COc2ccc(C#N)cc2)o1`, the inhibition was -2.93%. Then `O=S(=O)(c1ccccc1)c1nc(-c2ccccc2)oc1NCCCN1CCOCC1`, with -4.19%. As for `CCC(C)(C)n1nnnc1C(c1ccc(OC)c(OC)c1)N1CCN(C(=O)c2ccco2)CC1` (configuration not stated), the figure is -0.49%; as for `CCCc1ccc(OCCNC(=O)c2ccco2)cc1`, -5.63%. Take `CCN(CC)CCNc1nc(-c2ccc(OC(F)F)cc2)c(C)s1`: the inhibition is 1.64%. As for `NC(=O)c1ccc(NC(=O)COC(=O)c2c3c(nc4ccccc24)/C(=C\c2ccc4c(c2)OCO4)CCC3)cc1`, the figure is -5.16%; as for `O=C(Nc1ccccc1)c1ccc2c(c1)OCCCO2`, 31.5% (active); as for `O=C(c1ccc(Br)o1)N1CCN(CCOc2ccccc2)CC1`, -4.13%. As for `CCS(=O)(=O)N1CCCC(C(=O)NCc2ccc(C)cc2)C1` (configuration not stated), the figure is -1.37%; as for `COCC1CCN(C(=O)CCc2nnc(C3(c4ccc(Cl)cc4)CCC3)o2)C1` (configuration not stated), -3.96%. In the case of `O=C(OCc1ccc(-c2ccccc2)cc1)c1cccc(O)c1`, the inhibition is 18.4% (active).

As to `CSc1ccccc1NC(=O)c1cc(Cl)sc1Cl`, the inhibition is 2.29%. As for `Cc1ccc(S(=O)(=O)N(CCCN(C)C)Cc2ccc3c(c2)OCO3)cc1`, the figure is -1.45%; as for `CC1CCN(CC(O)COc2ccc(C(=O)c3ccccc3)cc2)CC1` (configuration not stated), -4.35%.

For the compound `CCOc1c(Br)cc(/C=C2\C(=O)N(CCC#N)N=C2C)cc1OC`, the inhibition is 32.1% (active). Then `Cc1ccc(NS(=O)(=O)c2ccc(C)c(NC(=O)COc3ccc4ccccc4c3)c2)c(C)c1`, with 3.5%.

`O=C(NCCc1ccccn1)c1ccc(COc2ccccc2)o1`: the inhibition is 9%. In the case of `O=S(=O)(Nc1ccccc1Cl)c1cccc2nsnc12`, the inhibition was -0.91%. Then `O=[N+]([O-])c1ccc(N=Cc2c(O)ccc3ccccc23)cc1`, with 2.1%; and `CN(c1ccc2nc3ccccc3c(=O)n2n1)C1CCCCC1`, with 85.9% (active); and `Cc1ccc(C(=O)NN(CCC#N)C2=NS(=O)(=O)c3ccccc32)cc1`, with -2.85%. Then `COC(=O)c1cccnc1NC(=S)NC(C)C`, with -2.4%. With `Cc1ccc(C(=O)Nc2ccc(C)c(S(=O)(=O)N(C)C)c2)s1`, the inhibition is 0.01%. Then `CC1Cn2c(nnc2-c2cccs2)S1` (configuration not stated), with 27.3% (active); and `Cc1cccc(NC(=O)c2ccc(COc3ccccc3[N+](=O)[O-])o2)n1`, with -1.06%.

Take `COc1ccc(CNC(=O)c2ccc3oc(C(C)C)nc3c2)cc1`: the inhibition was -4.27%.

Consider `Cc1cc(C(=O)Cn2cnc3cc([N+](=O)[O-])ccc3c2=O)c(C)n1CC1CCCO1` (configuration not stated), for which the inhibition is -6.94%. As for `CC(=O)Nc1nc(C)c(-c2csc(Nc3ccc(S(N)(=O)=O)cc3)n2)s1`, the figure is -0.54%.

With `COc1ccc(-c2cn3ccsc3n2)cc1`, the inhibition is 6.4%. For the compound `Cc1cc(C)nc(/N=C2\NC(=O)CC(C(=O)O)N2c2ccc(Cl)cc2Cl)n1` (configuration not stated), the inhibition is 3.62%. As for `O=C(NCCc1ccc(Cl)cc1Cl)c1cc([N+](=O)[O-])c[nH]c1=O`, the inhibition is -4.08%. Then `CCc1ccccc1OCC(=O)Nc1ccc2c(c1)OCCO2`, with -5.09%; and `Cc1ccc(NC(=O)c2csc3c2CCCC3)cc1`, with 1.71%.

Take `OC(c1nc2ccccc2[nH]1)C(O)C(O)C(O)c1nc2ccccc2[nH]1` (configuration not stated): the inhibition is -0.14%.

For `CC(C)(C)OC(=O)c1c(N)n(CCCN2CCCC2=O)c2nc3ccccc3nc12`, the inhibition was 17.2% (active). Then `COc1ccc(C(C)NC(=O)C2CCCC2)cc1` (configuration not stated), with -1.94%. As for `CCN(CC)CCN(C(=O)c1cc(Cl)sc1Cl)c1nc2cc3c(cc2s1)OCO3`, the figure is 0.85%; as for `CCc1ccc(S(=O)(=O)N/N=C\c2ccc([N+](=O)[O-])o2)cc1`, -5.89%; as for `CC(C)CC[n+]1ccn(C2=C([O-])c3ccccc3C(=O)/C2=N\S(=O)(=O)c2ccccc2)c1`, 6.11%.

Turning to `Oc1ccc(N=Nc2nccs2)c(O)c1`, the inhibition was 0.13%. Consider `CC(=O)Oc1ccc(-c2nc3c(C)cccc3c(=O)o2)cc1`, for which the inhibition was -3.74%. Regarding `O=C(Nc1ccn(Cc2ccccc2)n1)c1cccc(F)c1`, the inhibition was 11.1%.

As for `CCOc1ccc(NC(=O)[C@H](C)NC(=O)C2CC(=O)N(c3ccc(OC)cc3)C2)cc1` (some centres not stated), the inhibition is 2.77%. On to `CCOC(=O)C(C)Sc1nc2ccccc2c(=O)n1CC1CCCCC1` (configuration not stated), for which the inhibition was 2.53%. For `CCOc1ccc(C2NC(=S)NC3=C2CCc2ccccc23)cc1` (configuration not stated), the inhibition is 24.1% (active).

Turning to `COc1ccc(CNC(=O)CCN2C(=O)c3ccccc3C2=O)cc1`, the inhibition is 3.06%. As for `Cc1ccc(SCC(=O)NC(=O)NCc2ccco2)c(C)c1`, the figure is 16.6% (active). Then `Cc1cc(=O)oc2c1ccc1ccccc12`, with -1.23%. As for `CCOC(=O)c1nc(C)n(-c2ccc(Cl)cc2Cl)n1`, the figure is 17.8% (active); as for `COc1cccc(N(CC(=O)NC2CCCC2)C(=O)Cn2nnc(-c3ccc(C)o3)n2)c1`, 0.72%. Take `Cc1ccc(NC(=O)C(=O)NCc2ccc(/C=N/NC(=O)c3c(C)nc4cc(C)ccn34)o2)cc1`: the inhibition was 0.35%. For `COc1cc(NS(=O)(=O)c2ccc3ccccc3c2)c2ncccc2c1`, the inhibition is 17.1% (active). As for `CCOC(=O)Cn1c(=O)n(Cc2ccc(OC)cc2)c(=O)c2cccnc21`, the figure is -2.48%.

On to `COc1cc(C2CC(=O)c3cnc(NC(C)=O)nc3C2)cc(OC)c1OC` (configuration not stated), for which the inhibition is -1.32%. As to `COc1ccc(C(=O)NC2CCN(C(=S)Nc3ccccc3)CC2)cc1`, the inhibition is 3.9%. As for `COc1cc(NC(=O)CSc2ccc(-c3cccnc3)nn2)cc(OC)c1`, the figure is -0.99%. For `COCC(C)OC(=O)c1c(N)n(CCCN2CCOCC2)c2nc3ccccc3nc12` (configuration not stated), the inhibition is 4.05%.

For the compound `CCC1Oc2ccccc2N(CC(=O)NCCCN2CCN(CC)CC2)C1=O` (configuration not stated), the inhibition was -0.16%. `CSc1nnc2ccc(-c3ccc(C)cc3)nn12`: the inhibition was -5.22%. As for `O=C(CCCC(=O)N1CCN(c2cccc(Cl)c2)CC1)c1ccccc1`, the inhibition was -3.4%. Then `CC(CC(=O)Nc1ccc(F)cc1F)S(=O)(=O)c1ccc2c(c1)NC(=O)CO2` (configuration not stated), with -2.21%.
